Laboratory results: PubChem BioAssay (NCI)
About 83,000 compounds went through this panel and 20% of them were active in at least one assay; those are over-represented in the sample as a whole.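 For each line, cells grew in 96-well plates with the test compound present at a single concentration for 48 hours.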 Values without a mark were called inactive. Active and inactive are the calls of the source.

What follows are molecules tested on NCI-H226 lung (assay: NCI-60 one-dose screen, 48 h (100 = growth as untreated, 0 = no growth, -100 = all killed)). Settings: 10 µM unless noted.
Experimental: Growth inhibition of the NCI-H226 human Non-Small Cell Lung tumor cell line is measured as a screen for anti-cancer activity. Cells are grown in 96 well plates and exposed to the test compound for 48 hours. Compounds are tested at a single concentration, which is 10^-5 M for most compounds. The reported endpoint is percent growth (GI% or GIPRCNT), where numbers from 0 - 100% represent growth inhibition, and numbers from -100% - 0 represent cell death. For example, a value of 40 represents 60% growth inhibition. A value of 0 means no net growth occurred over the course of the experiment. A value of -40 indicates 40% of cells at the beginning of the experiment died by the end of the experiment. A value of -100 means all cells are dead at the end of the experiment.
NCI-60 Human Tumor Cell Lines Screen was performed using the standard one-dose NCI protocol, which is described in more detail at https://dtp.cancer.gov/discovery_development/nci-60/default.htm.
Compounds with GIPRCNT values below 10 were considered active. Activity score was based on GIPRCNT using the following formula: […]
Score is 0 for GIPRCNT values of 100 or above, 50 for GIPRCNT values of 0, and 100 for GIPRCNT values of -100.

Structure (SMILES) | growth
CC1(C)N=C(N)N=C(N)N1c1ccc(CNC(=O)Nc2ccc(S(=O)(=O)F)c(Cl)c2)c(Cl)c1 | 83.8%
Cc1ccccc1O | 97%
NC(=O)SCC(=O)Nc1ccc([As](=O)(O)O)cc1 | 111%
ClCCN(CCCl)c1ccc(/C=C\c2ccnc3ccccc23)cc1 | 69.1%
COc1ccccc1N1CCN(CCc2c[nH]c3cc4c(cc23)OCO4)CC1 | 79.3%
CCC[CH2][Sn]([CH2]CCC)([CH2]CCC)[O]C(=O)CC | -58.9% (active)
CNc1ccc(C(=O)CC(O)CCC(C)C2OC(=O)CC(O)CC(=O)CC(O)CC(O)CC(O)CC(O)CC3(O)CC(O)C(C(=O)OC)C(CC(O[C@@H]4O[C@H](C)[C@@H](O)[C@H](N)[C@@H]4O)/C=C/C=C/C=C/C=C/C=C/C=C/C=C/C2C)O3)cc1 (stereo not given in full) | -37.7% (active)
CC1(CF)NC(=O)NC1=O (stereo not given) | 119%
CC1(C)N=C(N)N=C(N)N1c1ccc(OCCCCNC(=O)Nc2cccc(S(=O)(=O)F)c2)c(Cl)c1 | 69.4%
COc1ccc2c(c1)NC1=C(C(=O)OC1)C2c1cc(OC)c(OC)c(OC)c1 (stereo not given) | 49.6%
C[CH2][Sn]([CH2]C)([CH2]C)[NH]S(=O)(=O)c1ccc(C)cc1 | 116%
COc1ccc(C2=NN(c3ccccc3)C(c3sc(N(CCCl)CCCl)nc3Cl)C2)cc1 (stereo not given) | 76.2%
COc1cc(C2CC(=O)Nc3nc(N)[se]c32)cc(OC)c1OC (stereo not given) | 103%
CCC(C)(C)O | 102%
CCN(CC)c1ccc(C=C2C(=O)NC(=S)NC2=O)cc1 | 85.5%
NC(Cc1ccc2c(c1)OCO2)c1ccc2c(c1)OCO2 (stereo not given) | 105%
CC1(C)N=C(N)N=C(N)N1c1ccc(OCCCCNC(=O)c2ccc(S(=O)(=O)F)cc2)c(Cl)c1 | 117%
S=P(Nc1ccccc1)(Nc1ccccc1)c1ccccc1 | 112%
CC(=O)[O][Hg][c]1ccccc1 | 81.9%
CC(C)(C)NCC(O)c1ccccc1Cl (stereo not given) | 45%

Structure (SMILES) | growth
COc1ccc(NP2(=O)OCC(C)(N)CO2)cc1 (stereo not given) | 105%
C=CCN1C(=O)C(CC)(CCC(C)C)C(=O)NC1=S (stereo not given) | 104%
CN(Cc1cccnc1)N=O | 92.3%
O=C(O)C1(Br)CC12c1ccccc1-c1ccccc12 (stereo not given) | 98.9%
C[CH2][Pb]([CH2]C)([CH2]C)[O]C(=O)c1ccc(N)cc1 | 87.5%
CC(CC(C#N)(c1ccccc1)c1ccccc1)N1CCOCC1 (stereo not given) | 112%
C[C@]12CC[C@H](OC3OC(O)C(O)C(O)C3O)C=C1CCC1C2CC[C@]2(C)[C@@H](c3ccc(=O)oc3)CC[C@]12O (stereo not given in full) | -70.6% (active)
Nc1nc(N)c(-c2ccc(Cl)c(Cl)c2)c(/C=C/c2ccc(S(=O)(=O)F)cc2)n1 | 114%
CC[C@@H](C)/C=C(C)/C=C/C(=O)c1c(O)c(-c2ccc(O)cc2)cn(O)c1=O | -1.76% (active)
CC1(C)N=C(N)N=C(N)N1c1ccc(OCCCCOc2ccc(S(=O)(=O)F)cc2)c(Cl)c1 | 29.6%
FC(F)=C(F)c1ccccc1 | 113%
[O]=[Sn]([CH]1CCCCC1)[CH]1CCCCC1 | -74% (active)
C=C=[CH][Sn]([c]1ccccc1)([c]1ccccc1)[c]1ccccc1 | -40.4% (active)
Fc1ccc(C2=NN(c3ccccc3)C(c3sc(N(CCCl)CCCl)nc3Cl)C2)cc1 (stereo not given) | 74.1%
[N-]=[N+]=NC(C(=O)O)c1ccccc1 (stereo not given) | 125%
CC12CC[C@H](O)C=C1/C(=N/O)CC1C2CCC2(C)C1CC[C@@H]2O (stereo not given in full) | 97.1%
NC(Cc1ccc(O)cc1)C(=O)N/N=C/c1ccc(N(CCCl)CCCl)cc1 (stereo not given) | 46.8%
C#CC1(O)CCC2(C)C(CCC3C4CCC(=O)C4(C)CCC32)C1 (stereo not given) | 86.4%
CC(=O)N(C)C1=Nc2ccc(Cl)cc2C(c2ccccc2)=[N+]([O-])C1 | 105%
CCCCCCCCCCCCOc1ccc(C(=O)Oc2ccc(CSP3(=O)OCC4OC(n5cnc6c(N)ncnc65)C(F)C4OP(=O)(O)OCC4OC(n5ccc(=O)[nH]c5=O)C(F)C4O3)cc2)cc1 (stereo not given) | 85.5%
